In PubChem BioAssay (NCATS):
Values joined by “and” are separate entries in the source; they are usually repeats but may differ in a detail not shown here. Equal entries are not always repeated. Records with an inconclusive call do not appear. Active and inactive are the calls of the source. Unless noted, calls come from the whole dose curve; as a rule, active = well fitted curve in the direction sought with a large enough effect; inconclusive = small, poorly fitted or top-dose-only effect, or another doubt; inactive = no such curve, though single readings can be large; an effect the other way counts as inactive or inconclusive. Peptide text beside a SMILES is read from it.

Legend:
[1] = Cytotoxicity counterscreen for NFkB agonists and antagonists (AID 624476);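 note: cells exposed to compound for 48 hours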; note: potency is the fitted concentration of half-maximal effect
[2] = qHTS Assay for Identification of Small Molecule Antagonists for NFkB Signaling Pathway. (AID 624479; calls by dose curve;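 note: pathway stimulated with TNF alpha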; note: potency is the fitted concentration of half-maximal effect)
[3] = Cell Proliferation Assay against the TMD8 Cell Line (AID 651645); conditions: TMD8 DLBCL cell line proliferation/viability; at 46.1 µM (top of the series) unless noted;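 note: cells exposed to compound for 48 h before reading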
In short: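 500 TMD8 cells/well, RPMI + Glutamax, no phenol red, 5% FBS; cpd added immediately; 48 h, 37C, 5% CO2; CellTiter-Glo, luminescence. Controls: DMSO = 100%, bortezomib 9.2 uM final = 0%.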

[4] = Cell Proliferation Assay against the HBL1 Cell Line (AID 651646); conditions: HBL1 DLBCL cells; at 46.1 µM (top of the series) unless noted;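 note: cells exposed to compound for 48 h before reading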
In short: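 CellTiter-Glo luminescence after 48 h compound exposure at 37C gives percent activity, with DMSO as 100% and 9.2 uM bortezomib final as 0%. Cells: 500 log-phase HBL1 per well, RPMI plus 5% FBS.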

[5] = Cell Proliferation Assay against the TMD8 Cell Line (Caspase readout at 8 hrs) (AID 651713); note: potency is the fitted concentration of half-maximal effect
In short: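 Caspase 3/7 activation in ABC DLBCL TMD8 cells is measured by luminescence after an 8 h compound exposure at 37C. Relative light units are scaled between DMSO (0%) and 9.2 uM final bortezomib (100%).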

[6] = biological target: Glucagon-like peptide 1 receptor (Homo sapiens) (UniProt P43220); experiment: qHTS of GLP-1 Receptor Agonists: LOPAC Validation (AID 624148);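 note: luminescence from a luciferase reporter switched on by cAMP; 0% is about no effect; higher luminescence signal means agonism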
In short: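 Agonism scored as increased luciferase luminescence driven by cAMP in HEK293 clones carrying GLP-1R. Cells settled 12 hours, received compound for 4-6 hr at 37 deg C, 5% CO2, and were read after 12 min detection reagent at RT.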

[7] = qHTS of Nrf2 Activators: LOPAC Validation (AID 624149); note: 0% is about no effect
In short: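 Cells (AREc32_Fluc) are plated at 1000 per well in OPTI-MEM containing 5% FBS and left overnight. Compounds are pinned in and incubated 24 hr at 37 deg C, and firefly luciferase is detected with Steady-Glo.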

[8] = HTS Assay for Allosteric Antagonists of the Human D2 Dopamine Receptor: Hit Validation in HTRF (AID 624455);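 note: stable D1 dopamine receptor cell line scored for blocking the D1 response; % is set by controls: 0 for no effect and ±100 for the full control effect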
In short: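 Inhibition of the D1-mediated response is measured by HTRF in cells that stably express the D1 dopamine receptor. Compounds reaching this step are hits from calcium-flux antagonism testing at EC80 dopamine in inducible Hek293 Trex D2 cells.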

[9] = qHTS assay for small molecule activators of the nuclear factor-kappa B (NF-kB) signaling pathway (AID 651749; active = well fitted activation curve with a large enough effect in the signal ratio; the % refers to the signal ratio; note: % of control where 0% means no effect); conditions: NF-kB-bla ME-180 cells, beta-lactamase FRET ratio, 16 h; stronger effect = higher value
In short: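 Activation measured after 16 hr compound treatment at 37C, 5% CO2, of 2,000 ME-180 cells/well stably expressing an NF-kB response element–driven beta-lactamase reporter, via FRET-disruption fluorescence.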

[10] = qHTS assay for environmental chemicals that activate the Aryl hydrocarbon Receptor (AhR) signaling pathway (AID 651777); conditions: 1A2-DRE human hepatoma cells, luciferase, 24 h; activation: stronger effect = higher value; note: nearly all actives have a fitted effect of over 15% in size; note: potency is the fitted concentration of half-maximal effect; for activation: % of control where 0% means no effect
In short: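 Reporter gene assay: hepatoma cells with DRE/CYP1A2-luciferase, 24 hr compound incubation at 37 C, 5% CO2, luminescence after One-Glo (30 min, RT).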

[11] = biological target: Peroxisome proliferator-activated receptor alpha (Homo sapiens) (UniProt Q07869); experiment: qHTS assay for small molecule agonists of the peroxisome proliferator-activated receptor alpha (PPARalpha) signaling pathway (AID 651778); conditions: PathHunter PPARalpha complementation, chemiluminescence, 6 h; stronger effect = higher value; note: % of control where 0% means no effect
In short: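 Chemiluminescence from complemented enzyme reported PPARalpha activation in cells after 6 hr of compound treatment at 37 C. The detection reagent was incubated for 60 min at room temperature, and compounds were scored as agonists.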

[12] = qHTS of Trypanosoma Brucei Inhibitors: LOPAC Validation (AID 624147); note: 0% is about no effect
In short: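 Readout: single end-point luminescence (Kinase-Glo Plus, 10 min). Reaction conditions were TbPYK/substrate plus 130 uM ADP, 45 min at RT, pH 7.2 TEA buffer. No-enzyme wells served as controls, and data were normalized before concentration-response fitting.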

[13] = qHTS assay for small molecule activators of the p53 signaling pathway (AID 651743; active = well fitted activation curve with a large enough effect in the signal ratio, not every such curve was filed as active; the % refers to the signal ratio; note: % of control where 0% means no effect); conditions: HCT-116 p53RE-bla, beta-lactamase FRET ratio, 16 h; activation: stronger effect = higher value
In short: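 After 16 hours compound treatment at 37 C, HCT-116 cells stably expressing p53RE-driven beta-lactamase were loaded with LiveBLAzer B/G FRET substrate for 2 hours at room temperature. Fluorescence intensity served as the p53 activation read-out.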

[14] = Cell Proliferation Assay against the TMD8 Cell Line (Caspase readout at 16 hrs) (AID 651712); note: potency is the fitted concentration of half-maximal effect
In short: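 Caspase-Glo luminescence measured apoptosis after a 16 h, 37 C compound exposure of TMD8 cells (500 cells/well, 5% FBS RPMI). DMSO set 0% and bortezomib at 9.2 uM final set 100% activity.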

[15] = qHTS assay for small molecule agonists of the antioxidant response element (ARE) signaling pathway (AID 651741; active = well fitted activation curve with a large enough effect in the signal ratio; the % refers to the signal ratio; note: potency is the fitted concentration of half-maximal effect; for activation: % of control where 0% means no effect)
In short: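 Beta-lactamase reporter under ARE control in HepG2 cells, 2,000 per well, was induced by 16 h compound treatment at 37 C. Read-out was fluorescence from LiveBLAzer B/G FRET substrate after 2 h at room temperature.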

[16] = biological target: Tumor necrosis factor (Homo sapiens) (UniProt P01375); experiment: qHTS assay to identify small molecules that stimulate Tumor Necrosis Factor-alpha (TNF-alpha) secretion (AID 651757; active = well fitted curve in the direction sought with a large enough effect in the signal ratio; the % refers to the signal ratio; note: 0% is about no effect)
In short: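 Human monocytic THP-1 cells are plated, treated with compound and held at 37 C for 17 hrs. Labeled anti-TNF-alpha antibody mixture is then added; after 3 hr at room temperature, TR-FRET signal reports secreted TNF-alpha.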

[17] = qHTS assay to identify small molecules that stimulate interleukin-8 (IL-8) secretion (AID 651758; active = well fitted activation curve with a large enough effect in the signal ratio; the % refers to the signal ratio; note: 0% is about no effect)
In short: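 Secreted IL-8 measured homogeneously by TR-FRET (two labelled anti-IL-8 antibodies, 1-3 h at room temperature) after a 16 h, 37 C compound treatment of THP-1 cells at 2000 cells/well.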

[18] = qHTS assay for small molecule disruptors of the mitochondrial membrane potential - 1 hr assay (AID 651754; calls by dose curve; note: % is set by controls: 0 for no effect and ±100 for the full control effect; nearly all actives have a fitted effect of over 35% in size)
In short: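 Loss of mitochondrial potential shifts the cationic dye from red mitochondrial aggregates to green cytoplasmic monomers. Cells (HepG2) are treated with compound for 1 hr before a 30 min dye incubation at 37C.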

[19] = qHTS assay for small molecule disruptors of the mitochondrial membrane potential - 5 hr assay (AID 651755; calls by dose curve; note: % is set by controls: 0 for no effect and ±100 for the full control effect; nearly all actives have a fitted effect of over 40% in size)
In short: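 Membrane-potential dye readout: red aggregate (540 ex/590 em) versus green monomer (490 ex/535 em) fluorescence after 30 min dye loading, following 5 hr compound exposure at 37C of overnight-plated HepG2 cells.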

Tumor necrosis factor (Homo sapiens), sequence (P01375 whole entry, looked up): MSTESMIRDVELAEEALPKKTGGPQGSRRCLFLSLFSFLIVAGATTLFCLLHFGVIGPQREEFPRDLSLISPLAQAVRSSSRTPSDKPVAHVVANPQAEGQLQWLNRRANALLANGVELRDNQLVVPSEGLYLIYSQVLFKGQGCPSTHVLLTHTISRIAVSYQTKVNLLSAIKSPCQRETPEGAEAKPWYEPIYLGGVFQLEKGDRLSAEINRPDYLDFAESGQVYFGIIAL
Glucagon-like peptide 1 receptor (Homo sapiens), sequence (P43220 whole entry, looked up): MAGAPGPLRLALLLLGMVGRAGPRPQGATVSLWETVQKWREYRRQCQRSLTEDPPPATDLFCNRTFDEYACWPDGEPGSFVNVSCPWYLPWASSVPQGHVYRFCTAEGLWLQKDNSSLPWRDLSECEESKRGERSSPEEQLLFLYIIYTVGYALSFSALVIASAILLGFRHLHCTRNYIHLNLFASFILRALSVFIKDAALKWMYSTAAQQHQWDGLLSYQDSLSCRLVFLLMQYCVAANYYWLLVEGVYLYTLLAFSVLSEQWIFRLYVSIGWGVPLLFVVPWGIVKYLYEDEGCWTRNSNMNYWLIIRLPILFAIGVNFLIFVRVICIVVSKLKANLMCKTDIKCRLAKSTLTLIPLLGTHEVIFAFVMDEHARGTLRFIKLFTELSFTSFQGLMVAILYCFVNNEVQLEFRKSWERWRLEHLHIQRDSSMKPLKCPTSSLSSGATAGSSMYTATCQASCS
Peroxisome proliferator-activated receptor alpha (Homo sapiens), sequence (Q07869 whole entry, looked up): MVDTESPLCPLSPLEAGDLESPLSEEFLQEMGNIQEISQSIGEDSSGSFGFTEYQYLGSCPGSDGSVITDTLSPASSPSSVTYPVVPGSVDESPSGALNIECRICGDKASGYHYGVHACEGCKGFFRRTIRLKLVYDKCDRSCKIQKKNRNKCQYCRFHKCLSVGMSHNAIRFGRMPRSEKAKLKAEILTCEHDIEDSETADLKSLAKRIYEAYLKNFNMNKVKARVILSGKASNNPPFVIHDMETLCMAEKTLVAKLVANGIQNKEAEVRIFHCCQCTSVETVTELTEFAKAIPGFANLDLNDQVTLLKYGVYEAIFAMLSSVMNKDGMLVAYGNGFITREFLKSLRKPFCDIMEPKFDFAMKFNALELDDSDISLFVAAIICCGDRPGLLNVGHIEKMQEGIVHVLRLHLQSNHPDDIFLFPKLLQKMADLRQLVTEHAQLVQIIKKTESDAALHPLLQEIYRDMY

CCN(CC)CCOc1ccc(Nc2ncc3cc(-c4c(Cl)cccc4Cl)c(=O)n(C)c3n2)cc1
Potency [1]: 2.35 µM (active) | Potency [2]: 7.49 µM (active) | viability (% of control) [3]: 0.582% | viability, percent of control [4]: 1.36% | Potency [5]: 26.4 µM (active)

Cc1cc(O)c2c(c1)C(=O)c1cc(O)cc(O)c1C2=O
outcome [6]: inactive | outcome [7]: inactive | outcome [8]: inactive | activation [9]: 0.85% (inactive) and -1.63% (inactive) | Potency [10]: 44.7 µM (active) | max response [11]: -5.19% (inactive) and -6.73% (inactive)

O=c1c(O)c(-c2ccc(O)cc2O)oc2cc(O)cc(O)c12
Potency [12]: inactive | outcome [6]: inactive | outcome [7]: inactive | outcome [8]: inactive | activation [13]: -1.48% (inactive) | activation [10]: 4.65% (inactive) | max response [11]: -3.16% (inactive)

S=c1nc[nH]c2nc[nH]c12
Potency [2]: inactive | viability (% of control) [3]: 39.5% [at 92.2 µM] | viability, percent of control [4]: 54.4% [at 92.2 µM] | Potency [14]: inactive | Potency [5]: inactive

CCCc1cc(=O)[nH]c(=S)[nH]1
Potency [15]: inactive | activation [13]: 0.119% (inactive) and 0.547% (inactive) | Potency [16]: inactive | activation [10]: 0.594% (inactive) and 1.79% (inactive) | max response [11]: -4.59% (inactive) and -0.354% (inactive)

COC(=O)[C@H](Cc1ccccc1)NC(=O)[C@@H](N)CC(=O)O (H-Asp-Phe-OMe)
Potency [15]: inactive | activation [13]: 0.335% (inactive) and -1.33% (inactive) | activation [9]: -1.39% (inactive) and -0.748% (inactive) | Potency [16]: inactive | outcome [17]: inactive | activation [10]: -1.45% (inactive) and -0.834% (inactive) | max response [11]: -1.47% (inactive) and -4.11% (inactive)

CC(C)c1ccc2c(c1)c(SC(C)(C)C)c(CC(C)(C)C(=O)O)n2Cc1ccc(Cl)cc1
Potency [12]: inactive | outcome [6]: inactive | outcome [7]: inactive | outcome [8]: inactive | Potency [1]: 8.33 µM (active) | viability (% of control) [3]: 9.44% | viability, percent of control [4]: 8.87%

CS(=O)(=O)OCCCCOS(C)(=O)=O
activation [13]: 1.64% (inactive) and 0.944% (inactive) and -3.49% (inactive) | Potency [18]: inactive | Potency [19]: inactive | Potency [16]: inactive | outcome [17]: inactive | activation [10]: 2.49% (inactive) and 0.0953% (inactive) and 0.509% (inactive) | max response [11]: -1.17% (inactive) and -9.71% (inactive) and -0.247% (inactive)

CC(C)C[C@H](NC(=O)[C@H](Cc1ccccc1)NC(=O)c1cnccn1)B(O)O
Potency [1]: 0.0093 µM (active) | Potency [2]: 0.0053 µM (active) | viability (% of control) [3]: 1.72% | viability, percent of control [4]: 3.27% | Potency [14]: 0.0026 µM (active) | Potency [5]: 0.833 µM (active)

Cc1cccc(-c2[nH]ncc2-c2ccc3ncccc3n2)n1
Potency [1]: inactive | Potency [2]: 13.7 µM (active) | viability (% of control) [3]: 76.5% [at 92.2 µM] | viability, percent of control [4]: 116% [at 92.2 µM] | Potency [14]: inactive | Potency [5]: inactive

Cc1ccc(Nc2nccc(N(C)c3ccc4c(C)n(C)nc4c3)n2)cc1S(N)(=O)=O
Potency [1]: inactive | Potency [2]: 16.8 µM (active) | viability (% of control) [3]: 13.2% | viability, percent of control [4]: 35.9% | Potency [5]: inactive

N[C@@H](Cc1cc(I)c(Oc2cc(I)c(O)c(I)c2)c(I)c1)C(=O)O
Potency [15]: 54.5 µM (active) | activation [9]: 8.63% (inactive) | Potency [10]: 44.7 µM (active) | max response [11]: -3.72% (inactive)

COc1cc2c(N3CCN(C(=O)Nc4ccc(OC(C)C)cc4)CC3)ncnc2cc1OCCCN1CCCCC1
Potency [2]: inactive | viability (% of control) [3]: 19.9% | viability, percent of control [4]: 15.5%

Cc1ccc(NC(=O)c2ccc(CN3CCN(C)CC3)cc2)cc1Nc1nccc(-c2cccnc2)n1
Potency [1]: inactive | viability (% of control) [3]: 48.3% | viability, percent of control [4]: 38%

Cc1ccc(C)c(OCCCC(C)(C)C(=O)O)c1
Potency [15]: inactive | activation [9]: -1.25% (inactive) and -0.0385% (inactive) | Potency [18]: inactive | Potency [19]: inactive | Potency [16]: inactive | activation [10]: -0.112% (inactive) and 1.21% (inactive) | max response [11]: 0.635% (inactive) and 1.7% (inactive)

CC(=O)Nc1ccc(O)cc1
Potency [15]: inactive | Potency [16]: inactive | activation [10]: 1.7% (inactive) and -0.186% (inactive)
